Records with an inconclusive call do not appear. Active and inactive are the calls of the source. Calls follow the shape of the dose curve; as a rule, active = well fitted cell-killing curve with a large enough effect; inconclusive = small, poorly fitted or top-dose-only effect, or effect the other way; inactive = flat fitted curve, though single readings scatter.
Experiments:
Experiment in all cases: Primary qHTS to identify gynecologic anti-cancer compounds using libraries of approved drugs and bioactive compounds (AID 1345084); also: nearly all actives have a fitted effect of over 55% in size
C33A = conditions: Gynecologic cancer cell panel viability, ATPlite luminescence, 48 h; series mostly up to 57.5 µM
Procedure, shortened: (§1)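 In this quantitative HTS, cell killing is estimated from loss of ATP-dependent luciferase light. Cells see five compound concentrations over a 48 h exposure.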

CAOV3 = conditions: Gynecologic cancer cell panel viability, ATPlite luminescence, 48 h; series mostly up to 57.5 µM
Procedure, shortened: as §1

CASKI = conditions: Gynecologic cancer cell panel viability, ATPlite luminescence, 48 h; series mostly up to 57.5 µM
Procedure, shortened: as §1

Es-2 = conditions: Gynecologic cancer cell panel viability, ATPlite luminescence, 48 h; series mostly up to 57.5 µM
Procedure, shortened: as §1

HeLa = conditions: Gynecologic cancer cell panel viability, ATPlite luminescence, 48 h; series mostly up to 57.5 µM
Procedure, shortened: as §1

Hek293T = conditions: Gynecologic cancer cell panel viability, ATPlite luminescence, 48 h, control line for the selectivity index; series mostly up to 57.5 µM
Procedure, shortened: as §1

JEG-3 = conditions: Gynecologic cancer cell panel viability, ATPlite luminescence, 48 h; series mostly up to 57.5 µM
Procedure, shortened: as §1

OV90 = conditions: Gynecologic cancer cell panel viability, ATPlite luminescence, 48 h; series mostly up to 57.5 µM
Procedure, shortened: as §1
% is scaled to controls: 0 for no effect and ±100 for the full control effect; potency is read from the fitted curve at half-maximal effect.

CC1=C(C(=O)OC2CCCCC2)C(c2ccc([N+](=O)[O-])cc2)C2=C(CC(C)(C)CC2=O)N1 (stereo unspecified)
inactive: Potency (C33A) | Potency (CAOV3) | Potency (CASKI) | Potency (Es-2) | Potency (HeLa) | Potency (Hek293T) | Potency (JEG-3) | Potency (OV90)

Cn1ncc2cc(-c3cnc(N)c(Cl)c3N3CCC4(CCNC4=O)CC3)ccc21
inactive: Potency (C33A) | Potency (CAOV3) | Potency (CASKI) | Potency (Es-2) | Potency (HeLa) | Potency (Hek293T) | Potency (JEG-3) | Potency (OV90)

Cc1cc2c(cc1N1C(=O)c3cccc4c(CCCO)ccc(c34)C1=O)n(C)c(=O)n2C
inactive: Potency (C33A) | Potency (CAOV3) | Potency (CASKI) | Potency (Es-2) | Potency (HeLa) | Potency (Hek293T) | Potency (JEG-3) | Potency (OV90)

CC1(C)CCCC2(C)C1C(OC(=O)/C=C/C=C/C=O)C=C1COC(=O)C12O (stereo unspecified)
inactive: Potency (C33A) | Potency (CAOV3) | Potency (CASKI) | Potency (Es-2) | Potency (HeLa) | Potency (Hek293T) | Potency (JEG-3) | Potency (OV90)

COc1ccc(CCO[C@@H]2O[C@H](CO[C@H]3OC[C@](O)(CO)[C@H]3O)[C@@H](OC(=O)/C=C/c3ccc(O)c(O)c3)[C@H](O[C@@H]3O[C@@H](C)[C@H](O)[C@@H](O)[C@H]3O)[C@H]2O)cc1OC
inactive: Potency (C33A) | Potency (CAOV3) | Potency (CASKI) | Potency (Es-2) | Potency (HeLa) | Potency (Hek293T) | Potency (JEG-3) | Potency (OV90)

COc1ccc(CCc2nc3cc(-c4c(C)noc4C)ccc3n2CC(C)N2CCOCC2)cc1Cl (stereo unspecified)
inactive: Potency (C33A) | Potency (CAOV3) | Potency (CASKI) | Potency (Es-2) | Potency (HeLa) | Potency (Hek293T) | Potency (JEG-3) | Potency (OV90)

C/C(=C\CCC(C)C1=CCC2(C)OC3=C(CC12)C(=O)C(O)CC3)CO (stereo unspecified)
inactive: Potency (C33A) | Potency (CAOV3) | Potency (CASKI) | Potency (Es-2) | Potency (HeLa) | Potency (Hek293T) | Potency (JEG-3) | Potency (OV90)

CN1CCN(c2ccc(Nc3cc(-c4cccc(-n5ccc6cc(C7CC7)cc(F)c6c5=O)c4CO)cn(C)c3=O)nc2)CC1
inactive: Potency (C33A) | Potency (CAOV3) | Potency (CASKI) | Potency (Es-2) | Potency (HeLa) | Potency (Hek293T) | Potency (JEG-3) | Potency (OV90)

COc1c(CCC(=O)O)cccc1O[C@@H]1O[C@H](CO)[C@@H](O)[C@H](O)[C@H]1O
inactive: Potency (C33A) | Potency (CAOV3) | Potency (CASKI) | Potency (Es-2) | Potency (HeLa) | Potency (Hek293T) | Potency (JEG-3) | Potency (OV90)

CC/C=C\CC1C(=O)C=CC1(CCCCC1CCC(=O)O1)OC(C)=O (stereo unspecified)
inactive: Potency (C33A) | Potency (CAOV3) | Potency (CASKI) | Potency (Es-2) | Potency (HeLa) | Potency (Hek293T) | Potency (JEG-3) | Potency (OV90)

CCCOc1ccc(S(=O)(=O)N2CCN(CCO)CC2)cc1-c1nc2c(CCC)cn(CC)c2c(=O)[nH]1
inactive: Potency (C33A) | Potency (CAOV3) | Potency (CASKI) | Potency (Es-2) | Potency (HeLa) | Potency (Hek293T) | Potency (JEG-3) | Potency (OV90)

C/C=C(/C=C(C)/C=C/C=C/C=C(\C)C(=O)C12OC1C(O)(CCO)NC2=O)C(=O)OC (stereo unspecified)
inactive: Potency (C33A) | Potency (CAOV3) | Potency (CASKI) | Potency (Es-2) | Potency (HeLa) | Potency (Hek293T) | Potency (JEG-3) | Potency (OV90)

C[C@H]1CC[C@@]2(OC1)O[C@H]1CC3[C@@H]4CC[C@@H]5C[C@@H](O[C@@H]6O[C@H](CO)[C@@H](O[C@@H]7O[C@@H](C)[C@H](O)[C@@H](O)[C@H]7O)[C@H](O)[C@H]6O[C@@H]6O[C@H](CO)[C@@H](O)[C@H](O)[C@H]6O)CC[C@]5(C)C4CC[C@]3(C)[C@H]1[C@@H]2C (stereo partly specified)
inactive: activity change, negative = cytotoxicity (C33A) -15.7% [at 11.6 µM] | activity change, negative = cytotoxicity (CAOV3) -14.9% [at 11.6 µM] | activity change, negative = cytotoxicity (CASKI) 2.17% [at 11.6 µM] | activity change, negative = cytotoxicity (Es-2) 0.261% [at 11.6 µM] | activity change, negative = cytotoxicity (HeLa) 24.8% [at 11.6 µM] | activity change, negative = cytotoxicity (Hek293T) -22.5% [at 11.6 µM] | activity change, negative = cytotoxicity (JEG-3) 3.99% [at 11.6 µM] | activity change, negative = cytotoxicity (OV90) -17.7% [at 11.6 µM]

O=C1COc2nccc(-c3ccccc3F)c2CN1Cc1cc(C(F)(F)F)cc(C(F)(F)F)c1
inactive: Potency (C33A) | Potency (CAOV3) | Potency (CASKI) | Potency (Es-2) | Potency (HeLa) | Potency (Hek293T) | Potency (JEG-3) | Potency (OV90)

COc1cc2nc(C3CC3)nc(N3CCN(c4ccccc4OC)CC3)c2cc1OC
inactive: Potency (C33A) | Potency (CAOV3) | Potency (CASKI) | Potency (Es-2) | Potency (HeLa) | Potency (Hek293T) | Potency (JEG-3) | Potency (OV90)

COc1cc(OC)c(NC(=O)c2ccc(Cc3cc4c(cc3C)C(C)(C)CCC4(C)C)o2)c(OC)c1
inactive: Potency (C33A) | Potency (CAOV3) | Potency (CASKI) | Potency (Es-2) | Potency (HeLa) | Potency (Hek293T) | Potency (JEG-3) | Potency (OV90)

CC(CCC1(O)OC2CC3C4CC=C5C[C@@H](O[C@@H]6O[C@H](CO)[C@@H](O[C@@H]7O[C@@H](C)[C@H](O)[C@@H](O)[C@H]7O)[C@H](O)[C@H]6O[C@@H]6O[C@@H](C)[C@H](O)[C@@H](O)[C@H]6O)CC[C@]5(C)C4CC[C@]3(C)[C@@]2(O)[C@@H]1C)CO[C@@H]1O[C@H](CO)[C@@H](O)[C@H](O)[C@H]1O (stereo partly specified)
active: Potency (CAOV3) 1000 nM
inactive: activity change, negative = cytotoxicity (C33A) -5.46% [at 11.6 µM] | activity change, negative = cytotoxicity (CASKI) 14.6% [at 11.6 µM] | activity change, negative = cytotoxicity (Es-2) 10.8% [at 11.6 µM] | activity change, negative = cytotoxicity (HeLa) 4.9% [at 11.6 µM] | activity change, negative = cytotoxicity (Hek293T) 7.85% [at 11.6 µM] | activity change, negative = cytotoxicity (JEG-3) 5.47% [at 11.6 µM] | activity change, negative = cytotoxicity (OV90) 3.45% [at 11.6 µM]

C=C(C(=O)O)[C@@H]1CC=C(CCC(C)=O)[C@@H](C)CC1
inactive: Potency (C33A) | Potency (CAOV3) | Potency (CASKI) | Potency (Es-2) | Potency (HeLa) | Potency (Hek293T) | Potency (JEG-3) | Potency (OV90)

COC(=O)c1ccc2c(c1)nc(NC(=O)c1ccccc1)n2CCCc1ccccc1
inactive: Potency (C33A) | Potency (CAOV3) | Potency (CASKI) | Potency (Es-2) | Potency (HeLa) | Potency (Hek293T) | Potency (JEG-3) | Potency (OV90)

COc1cc(C2OC(c3ccc(OC)c(OC)c3)C(C)C2C)ccc1O (stereo unspecified)
inactive: Potency (C33A) | Potency (CAOV3) | Potency (CASKI) | Potency (Es-2) | Potency (HeLa) | Potency (Hek293T) | Potency (JEG-3) | Potency (OV90)

N#CC(CCCN1CCN(/N=C/c2cccnc2)CC1)(c1ccccc1)c1ccccc1
inactive: Potency (C33A) | Potency (CAOV3) | Potency (CASKI) | Potency (Es-2) | Potency (HeLa) | Potency (Hek293T) | Potency (JEG-3) | Potency (OV90)

C=CCCN1CCC2(CC1)CN(C(=O)c1c(F)cccc1F)c1ccc(Cl)cc12
inactive: Potency (C33A) | Potency (CAOV3) | Potency (CASKI) | Potency (Es-2) | Potency (HeLa) | Potency (Hek293T) | Potency (JEG-3) | Potency (OV90)

C/C=C(\C)C(=O)OC1C[C@@]2(COC(C)=O)O[C@H]2/C=C\[C@@]2(C)O[C@@H]2[C@H]2OC(=O)C(COC(C)=O)=C12 (stereo partly specified)
inactive: Potency (C33A) | Potency (CAOV3) | Potency (CASKI) | Potency (Es-2) | Potency (HeLa) | Potency (Hek293T) | Potency (JEG-3) | Potency (OV90)

Cn1cc(-c2ccc(F)c(C(F)(F)F)c2)nc1C1CCN(c2ncnc3[nH]ncc23)CC1
inactive: Potency (C33A) | Potency (CAOV3) | Potency (CASKI) | Potency (Es-2) | Potency (HeLa) | Potency (Hek293T) | Potency (JEG-3) | Potency (OV90)

COc1ccc2nccc(C(=O)CC[C@@H]3CCN(CC#Cc4cc(F)cc(F)c4F)C[C@@H]3C(=O)O)c2c1
inactive: Potency (C33A) | Potency (CAOV3) | Potency (CASKI) | Potency (Es-2) | Potency (HeLa) | Potency (Hek293T) | Potency (JEG-3) | Potency (OV90)

S=C(c1ccc(-c2ccc(Cl)c(Cl)c2)o1)N1CCCCC1
inactive: Potency (C33A) | Potency (CAOV3) | Potency (CASKI) | Potency (Es-2) | Potency (HeLa) | Potency (Hek293T) | Potency (JEG-3) | Potency (OV90)

CC(C)(C)Oc1ccc(OCC2Cc3ccccc3CN2C(=O)c2cccc3ccccc23)cc1 (stereo unspecified)
inactive: Potency (C33A) | Potency (CAOV3) | Potency (CASKI) | Potency (Es-2) | Potency (HeLa) | Potency (Hek293T) | Potency (JEG-3) | Potency (OV90)

C=C1C(=O)OC2C=C(C)CC/C=C(\CO)CC(O)C12 (stereo unspecified)
inactive: Potency (C33A) | Potency (CAOV3) | Potency (CASKI) | Potency (Es-2) | Potency (HeLa) | Potency (Hek293T) | Potency (JEG-3) | Potency (OV90)

CC(=O)[C@H]1CC[C@H]2[C@@H]3CC=C4C[C@@H](OS(=O)(=O)O)CC[C@]4(C)[C@H]3CC[C@]12C
inactive: Potency (C33A) | Potency (CAOV3) | Potency (CASKI) | Potency (Es-2) | Potency (HeLa) | Potency (Hek293T) | Potency (JEG-3) | Potency (OV90)

CC(C)(Cc1nc(-c2ccc(O)cn2)no1)C(=O)NC1=C(C(=O)O)CCCC1
inactive: Potency (C33A) | Potency (CAOV3) | Potency (CASKI) | Potency (Es-2) | Potency (HeLa) | Potency (Hek293T) | Potency (JEG-3) | Potency (OV90)

O=C(NCc1ccc(OC(F)(F)F)cc1)C1c2c(F)cccc2C(=O)N1CCc1ccccn1 (stereo unspecified)
inactive: Potency (C33A) | Potency (CAOV3) | Potency (CASKI) | Potency (Es-2) | Potency (HeLa) | Potency (Hek293T) | Potency (JEG-3) | Potency (OV90)

COc1c(C(O)CC(C)C)ccc2c1C(=O)OCc1cc(C)cc(O)c1O2 (stereo unspecified)
inactive: Potency (C33A) | Potency (CAOV3) | Potency (CASKI) | Potency (Es-2) | Potency (HeLa) | Potency (Hek293T) | Potency (JEG-3) | Potency (OV90)

— PubChem BioAssay (NCATS)
